Yeast superoxide: reduction of superoxide in aged yeast, primary screen, HTS; S. cerevisiae aged cells, superoxide DHE fluorescence; active compounds read low; superoxide response (% of plate mean), % at 10 µM; AID 2690, 2010; 330,000 tested, 0.18% active;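 active = superoxide response under a set limit, about three screen SD below normal, cut at about 65% in these data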;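 note: yeast aged for seven days with compound at 30 °C before DHE staining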
GLD-1 TGE inh: GLD-1/TGE RNA complex disruptors, primary screen, biochemical, fluorescence polarization | Female germline-specific tumor suppressor gld-1 (Caenorhabditis elegans), Q17339 | 320,000 tested, 0.44% active | purified GLD-1 + fluorescein TGE RNA | inhibition, % at 5.96 µM;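 active = percent inhibition above a per-plate cutoff, the plate mean of test compounds plus 3 SD, cut at about 30% in these data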
MCL1 BIM primary: inhibitors of MCL1 binding to BIM-BH3, primary screen, biochemical, fluorescence polarization | Induced myeloid leukemia cell differentiation protein Mcl-1 (Homo sapiens), Q07820 | GST-MCL1 / FITC-Bim-BH3 fluorescence polarization | inhibition, % at 10.9 µM | 320,000 tested, 0.68% active | AID 2057, 2009;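 active = inhibition above the mean inhibition of all tested compounds plus 3 SD, set per campaign, cut at about 40% in these data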;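 note: higher means more loss of mP so more displacement of Bim peptide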
MEX-5 binding: MEX-5 zinc finger RNA-binding disruptors – biochemical, C. elegans, fluorescence polarization, MLPCN library, primary screen; Zinc finger protein mex-5 (Caenorhabditis elegans), Q9XUB2; MEX-5/FITC-TCR2 RNA binding; active compounds read low; activity score (negative = inhibition of binding), % at 10 µM; 300,000 tested, 0.38% active; AID 1832, 2009;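 active = inhibition past about -25% in most replicates, and total fluorescence under double the plate's negative control median, limit read from the data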
Target sequence (Q9XUB2 whole entry, looked up): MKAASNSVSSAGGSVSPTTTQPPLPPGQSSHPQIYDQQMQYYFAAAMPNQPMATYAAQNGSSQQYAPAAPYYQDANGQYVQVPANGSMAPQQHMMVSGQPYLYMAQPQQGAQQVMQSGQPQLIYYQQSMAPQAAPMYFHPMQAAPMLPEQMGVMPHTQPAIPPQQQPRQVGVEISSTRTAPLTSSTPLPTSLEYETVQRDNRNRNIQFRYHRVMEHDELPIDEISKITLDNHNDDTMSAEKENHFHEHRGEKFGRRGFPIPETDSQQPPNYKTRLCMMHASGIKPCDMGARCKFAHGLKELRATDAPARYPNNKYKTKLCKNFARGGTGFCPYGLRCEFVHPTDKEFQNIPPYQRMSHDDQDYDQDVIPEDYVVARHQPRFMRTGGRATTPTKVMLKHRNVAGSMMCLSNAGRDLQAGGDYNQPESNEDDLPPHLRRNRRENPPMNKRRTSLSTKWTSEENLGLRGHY
BCLXL inh: inhibitors of human Bcl-xL, primary screen, biochemical, fluorescence polarization, HTS | GST-Bcl-xL / FITC-Bim BH3 peptide fluorescence polarization | 320,000 tested, 0.7% active | inhibition, % at 10.9 µM | Bcl-2-like protein 1 (Homo sapiens), Q07817;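 active = inhibition above the mean of all tested compounds plus 3 SD, cutoff set per campaign, cut at about 30% in these data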;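 note: inhibitors lower millipolarization by displacing the labeled peptide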
Target sequence (Q07817 whole entry, looked up): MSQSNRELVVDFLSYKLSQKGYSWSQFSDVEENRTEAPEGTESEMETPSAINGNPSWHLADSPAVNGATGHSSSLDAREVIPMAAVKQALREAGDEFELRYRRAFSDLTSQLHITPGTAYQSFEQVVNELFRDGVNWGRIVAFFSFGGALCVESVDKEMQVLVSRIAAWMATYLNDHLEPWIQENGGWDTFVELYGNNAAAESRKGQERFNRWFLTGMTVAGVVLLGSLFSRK
LANA-H2B inh: blockers of LANA interaction with H2A/H2B – biochemical, FP readout, HTS, primary screen; Protein LANA1 (Human herpesvirus 8 type P (isolate GK18)), Q9QR71; cell-free LANA-H2A/H2B peptide, fluorescence polarization; inhibition, % (test concentration not listed); 320,000 tested, 0.6% active; AID 2629, 2010; in the data active = inhibition mostly above about 10%, no sharp cut-off; inactive = mostly below about 6.7%
Each line names hits and unclear results; the compound was inactive in the other large screens. Shown are actives, neighbours in structure and some others; about 1.9% of the full set was active somewhere.

C=CCn1c(=O)/c(=C/c2ccc(C)o2)s/c1=C(/C#N)C(=O)c1ccccc1	MEX-5 binding -27
O=C1C2C3C=CC(C3)C2C(=O)N1CNc1ccc(O)cc1 (stereo unspecified)	BCLXL inh 30.3
COCCn1c(SCC(=O)Nc2ccc(OC)c(S(N)(=O)=O)c2)nc2ccccc2c1=O	none
O=C(NCC1CCCO1)c1ccc2c(c1)C(=O)N(c1cccc([N+](=O)[O-])c1)C2=O (stereo unspecified)	none
COc1ccccc1NC(=O)/C(C#N)=C/c1cc([N+](=O)[O-])ccc1N1CCCC1	MEX-5 binding -83
CN(C(=O)c1ccccc1C(=O)OCC(=O)c1ccccc1)c1ccccc1	LANA-H2B inh 30 (no result: MEX-5 binding)
Cc1ccccc1-c1nc2sc(C)c(C)c2c(=O)o1	none
CN(Cc1ccc(F)cc1)C(=O)c1ccc(NS(=O)(=O)c2ccc3[nH]c(=O)[nH]c3c2)cc1	none
Cc1cc(NC(=O)C2CCN(S(=O)(=O)Cc3ccccc3)CC2)ccc1-n1cnnn1	LANA-H2B inh 43
COCCCNC(=O)CSc1ccsc1[N+](=O)[O-]	none
CC(C)CN(C(=O)CSc1nc2ccccc2[nH]1)C1CCS(=O)(=O)C1 (stereo unspecified)	none (no result: MCL1 BIM primary, MEX-5 binding, BCLXL inh)
CCN(CC)CCNC(=O)c1ccc(NC(=O)C2CC(=O)N(c3ccc4c(c3)OCCO4)C2)cc1 (stereo unspecified)	LANA-H2B inh 61
Cc1c(Cc2ccccc2)c(=O)oc2c(O)c(O)ccc12	none (no result: Yeast superoxide, GLD-1 TGE inh, MCL1 BIM primary, BCLXL inh, LANA-H2B inh)
CCN(CC)C(=O)CSc1nnc2c3ccccc3n(C)c2n1	none
COc1cccc(Cn2cc(C)cc(NC(=O)NCc3ccccc3)c2=O)c1	LANA-H2B inh 23
O=C(NCCc1ccc(Cl)cc1)C1CCN(C(=O)c2sccc2-n2cccc2)CC1	none
CCCCCCn1nc(C(=O)N(CCOC)c2c(N)n(CCCC)c(=O)[nH]c2=O)c2ccccc2c1=O	LANA-H2B inh 18
COc1cccc(/C=N/N2CCN(c3ccccc3OC)CC2)c1	none
CC(C)(C)C(=O)CNCC(=O)C(C)(C)C	none
COc1ccc(Cl)cc1NC(=O)CN(C)C(=O)c1cc2ccccc2cc1O	none
O=C(N/C(=C\c1ccco1)C(=O)N1CCCC1)c1ccccc1	MCL1 BIM primary 41, BCLXL inh 40
Cc1ccc(C(=O)Nc2nnc(CC(=O)N/N=C/c3ccncc3)s2)cc1	none
COc1ccccc1N1CCN(/N=C/c2cccc(Cl)c2)CC1	BCLXL inh 33
CCN1CCc2c(C#N)c(N3CCCCC3)nc(NCc3ccccc3)c2C1	none
O=C(NC1=NCCS1)c1ccc([N+](=O)[O-])cc1Cl	none
Cc1nc2ccccc2n1/N=C/c1ccc([N+](=O)[O-])s1	MEX-5 binding -76, BCLXL inh 32
C=CCC[C@@H](Cc1ccc(F)cc1)C(=O)OC[C@@H](NC(=O)[C@@H](CC=C)CC(=O)N[C@H](CO)Cc1ccccc1)C(C)(C)C	none (no result: MCL1 BIM primary, MEX-5 binding, BCLXL inh)
O=C1C2C3C=CC(C3)C2C(=O)N1c1ccccc1 (stereo unspecified)	none
Cc1c(NC(=O)c2ccc(NS(=O)(=O)c3ccc(F)c(F)c3)cc2)c(=O)n(-c2ccccc2)n1C	none (no result: MCL1 BIM primary, MEX-5 binding, BCLXL inh)
Cn1ncc(Cl)c1C(=O)N/N=C/c1cccc(OC2CSC2)c1	MEX-5 binding -36
O=C(NCc1cccc(F)c1)c1cccc2c1C(=O)c1ccc(N3CCCC3)cc1S2(=O)=O	GLD-1 TGE inh 55, LANA-H2B inh 25 (no result: MCL1 BIM primary, MEX-5 binding, BCLXL inh)
Cc1ccc(NC(=O)c2oc3ccccc3c2NC(=O)C2CCCO2)cc1C (stereo unspecified)	none
CCc1cccc(C)c1NC(=O)C1CC(=O)N(C2CCCC2)C1 (stereo unspecified)	none (no result: MEX-5 binding)
CCCSc1nnc2nc3c(nn12)c1ccccc1n3C	MEX-5 binding -35
CC(=O)C1=C(c2cccc([N+](=O)[O-])c2)N(C(C)=O)n2c(C)nnc2S1	MEX-5 binding -47.0
COc1cc(/C=C/C(=O)OCC(=O)N2CCCC2)cc(OC)c1OC	none (no result: MEX-5 binding)
CCOC(=O)CSc1ccc(-c2nc3ccccc3[nH]2)cn1	none
CN1CCN(C(=O)CCN2C(=O)/C(=C/c3ccc(F)cc3)SC2=S)CC1	LANA-H2B inh 12
COc1cccc(-c2cc(C(F)(F)F)c3c(N)c(C#N)sc3n2)c1	MCL1 BIM primary 46.3
CSc1ccccc1-c1nnc(-c2ccc(Cl)cc2Cl)o1	none
Cc1ccc2c(c1)-c1ccccc1S(=O)(=O)N2	none
O=C(C[n+]1cc(Br)cc2ccccc21)c1ccccc1	MCL1 BIM primary 45, BCLXL inh 49
O=C(O)CP(=O)(O)O	LANA-H2B inh 7.2
Cc1ccc(NCN2C(=O)C3C4C=CC(C4)C3C2=O)cc1 (stereo unspecified)	none
CC1=CC(=C(C#N)c2nc3ccccc3s2)C=C(C)N1CC1CCCO1 (stereo unspecified)	MEX-5 binding -36
Cc1coc(NC(=O)CSc2nc(-c3ccc(Cl)cc3)cc(C(F)(F)F)c2C#N)n1	MCL1 BIM primary 40, BCLXL inh 45
C=CCn1c(SCC(=O)c2c(N)n(C)c(=O)n(C)c2=O)nnc1-c1ccoc1C	none (no result: MCL1 BIM primary, MEX-5 binding, BCLXL inh)
CN1c2ccccc2N(C)C1(C)c1cccc2ccccc12	BCLXL inh 43
Cc1cccc(CN2C(=O)N/C(=C/c3ccc(C)s3)C2=O)c1	MEX-5 binding -28.9
Cn1c(=O)c(C(=O)NCCO)c(O)c2ccccc21	LANA-H2B inh 9.6
CCOc1ccc(S(=O)(=O)NCCC(=O)NCC2(N3CCCCC3)CCCCC2)cc1	LANA-H2B inh 168
COc1ccccc1C/C(N)=N/OC(=O)COc1cccc(C)c1C	LANA-H2B inh active
CCOC(=O)c1[nH]c(C)c(C(=O)OCC(=O)N(Cc2ccccc2)C(C)C)c1C	none (no result: MEX-5 binding, LANA-H2B inh)
COCc1nnc(NC(=O)CCN2C(=O)c3ccccc3C2=O)s1	LANA-H2B inh 16
CN=C1S/C(=C/c2cn(CC(=O)OC)c3ccccc23)C(=O)N1C	none
CC(C)[C@H](NC(=O)c1ccccc1)C(=O)NC1=NCCS1	none (no result: MCL1 BIM primary, MEX-5 binding, BCLXL inh)

Bioassay records deposited in PubChem by several laboratories.
